# Measurements: PubChem BioAssay AID1851 (National Center for Advancing Translational Sciences (NCATS), 2009)
# Values joined by “and” are separate entries in the source; they are usually repeats but may differ in a detail not shown here. Equal values may be shown once. Hit rate of the full screen: of about 16,000 compounds, about 4,000 (25%) were called active. Roughly 26% stayed inconclusive and do not appear here. The call rests on the fitted dose curve; in most records, active means well fitted curve in the direction sought with a large enough effect; inconclusive means small, poorly fitted or top-dose-only effect, or effect the other way; inactive means no such curve, though single readings can be large or run the other way. The list is a sample of the results.
# Target: Cytochrome P450 2C9 (Homo sapiens) (UniProt P11712)
# Test: Cytochrome panel assay with activity outcomes
# Settings: recombinant CYP, pro-luciferin dealkylation, luminescence, p450-cyp2c9; series mostly up to 57.1 µM; activity, negative = inhibition: at the top concentration
# On the % scale 0 is the no-effect control and ±100 the full control effect.
# Cytochrome P450 2C9 (Homo sapiens), sequence (P11712 whole entry, looked up): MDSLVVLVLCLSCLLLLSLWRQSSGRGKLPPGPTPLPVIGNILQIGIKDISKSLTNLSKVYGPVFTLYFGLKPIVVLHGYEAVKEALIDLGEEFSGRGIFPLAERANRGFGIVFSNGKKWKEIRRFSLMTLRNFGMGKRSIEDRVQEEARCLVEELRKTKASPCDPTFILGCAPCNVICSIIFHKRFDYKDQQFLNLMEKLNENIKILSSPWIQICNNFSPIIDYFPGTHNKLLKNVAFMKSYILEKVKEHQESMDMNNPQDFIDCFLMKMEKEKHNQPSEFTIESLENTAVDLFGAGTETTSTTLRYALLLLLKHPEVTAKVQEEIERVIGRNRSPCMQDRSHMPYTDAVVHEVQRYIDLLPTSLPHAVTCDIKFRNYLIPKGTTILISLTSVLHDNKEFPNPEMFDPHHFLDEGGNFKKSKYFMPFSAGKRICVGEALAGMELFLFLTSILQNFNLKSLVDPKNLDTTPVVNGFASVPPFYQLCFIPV
SMILES,"activity, negative = inhibition",AC50
Cn1cnc([N+](=O)[O-])c1Sc1nc(N)nc2c1ncn2Cc1ccccc1,4.6% [at 11.4 µM] (inactive),
COc1ccccc1CNc1nc(-c2cccnc2)nc2ccccc12,,1 µM (active)
COc1cccc(-c2nc(NCc3cnc(C)cn3)c3ccccc3n2)c1,0.563% [at 2.29 µM] (inactive),
Cc1cc(N2CCOCC2)nc(SCc2ccc(Cl)cc2Cl)n1,,7.94 µM (active)
CCC(=O)O[C@@]1(C(=O)SCF)[C@@H](C)C[C@H]2[C@@H]3C[C@@H](F)C4=CC(=O)C=C[C@@]4(C)[C@]3(F)[C@@H](O)C[C@]21C,12.7% [at 25.6 µM] (inactive),
CC(C)(C)c1c2c(c(C(C)(C)C)c3c1OCN(Cc1ccccc1)C3)OCN(Cc1ccccc1)C2,-7.82% [at 11.4 µM] (inactive),
O=S(=O)(c1ccc(Br)cc1)N1CCN(S(=O)(=O)c2ccc(Br)cc2)CC1,25.6% [at 11.4 µM] (inactive),
O=C(NCC1CCCO1)c1nn2c(c1Cl)NC(c1ccc(F)cc1)CC2C(F)(F)F (centres undefined),,25.1 µM (active)
CC(C)NC(=O)/C(=N\O)c1ccccc1,-13.6% (inactive),
CCS(=O)(=O)N1CCCC(C(=O)NCCCOC(C)C)C1 (centres undefined),-14.2% (inactive),
CCOCC(=O)Nc1cc(C(=O)Nc2cccc(C)c2C)ccc1Cl,9.34% (inactive),
CO/N=C\c1ccc(C(=O)N2[C@H](c3ccc(C)cc3)[C@@H](C)CC[C@H]2C(=O)OC)cc1,,2.51 µM (active)
COc1ccc(C2C(C#N)=C(N)OC3=C2C(=O)CC(C)(C)C3)c([N+](=O)[O-])c1OC (centres undefined),,1 µM (active)
COc1cccc(Cn2c(=O)c(-c3ccc(F)cc3)nc3cnc(N4CCNCC4)nc32)c1,,15.8 µM (active)
NCC(=O)Nc1ccc(Cl)cc1C(=O)c1ccc[nH]1,-20.4% [at 11.4 µM] (inactive),
COC(=O)[C@@H]1CC[C@H](C)[C@@H](c2ccc(C)cc2)N1C(=O)c1ccc(/C=N\O[C@@H](C)c2cn([C@H](CO)Cc3ccccc3)nn2)cc1,,3.16 µM (active) and 2.51 µM (active)
COc1ccc(O[C@H]2C=C[C@@H](c3ccccc3)O[C@H]2COC(=O)CC/C(C)=N\O[C@@H](C)CN2CCCCc3nc(C)c(C)cc32)cc1,-28.1% [at 11.4 µM] (inactive),
Clc1ccc(Nc2ncn[nH]2)cc1,-21.5% (inactive),
O=C(NCc1cc(F)cc2c1OCCO2)[C@H]1C[C@@H]1[C@H](NP(=O)(c1ccccc1)c1ccccc1)c1ccccc1,,12.6 µM (active)
CCOC(=O)N1CCC(NC(=O)c2cc(S(=O)(=O)N3CCCC3)cn2C)CC1,,7.08 µM (active)
COC(=O)CSc1nnc(C)n1-c1cccc(OC)c1,-19.6% (inactive),
COc1cc(CN2CCCCC2)cc2cc(C(=O)O)c(=O)oc12,15.6% [at 11.4 µM] (inactive),
O=C1c2ccccc2C(=O)N1CCSC(=S)N1CCOCC1,-12.5% (inactive),

SMILES,"activity, negative = inhibition",AC50
CN1CCN(c2ncc3nc(-c4ccccc4)c(=O)n(CCc4ccccc4)c3n2)CC1,,3.16 µM (active)
O=C(Cc1ccccc1[N+](=O)[O-])NCCSCc1c(F)cccc1Cl,31.4% (inactive),
COc1ccc(/C(O)=C2/C(=O)C(=O)N(CCN3CCOCC3)C2c2ccc(C)cc2)cc1 (centres undefined),11.8% (inactive),
O=C(Nc1ccccc1N1CCN(C(=O)c2ccccc2)CC1)c1cc(Br)ccc1Cl,,2.51 µM (active)
COC(=O)C/C=C\[C@@H](C)[C@@H](/C=N\O[C@@H](C)c1cn([C@H](CO)Cc2ccccc2)nn1)OC,-11.4% [at 11.4 µM] (inactive) and -9% [at 11.4 µM] (inactive),
CN(C)/C=C/C(=O)c1ccc(F)cc1,-17.2% (inactive),
CCOC(=O)Cn1c(CN(Cc2ccccc2)Cc2ccccc2)nc2c1c(=O)[nH]c(=O)n2C,,14.1 µM (active)
C/C=C\C1=C(CO)C(=O)C2O[C@]2(CC=C(C)C)C1=O (some centres undefined),9.54% [at 11.4 µM] (inactive),
CCc1c2c(nc3c(C(C)C)cccc13)-c1cccc(=O)n1C2,,15.8 µM (active)
Cc1ccc(NCCC(=O)c2ccc(Cl)c(Cl)c2)cc1,-17.4% (inactive),
CC(=O)OC[C@@H]1O[C@H](C/C=N\O[C@@H](C)CN2CCCc3nc(C)c(C)cc32)C=C[C@@H]1OC(C)=O,-0.762% [at 11.4 µM] (inactive),
Cc1ccccc1C(C(=O)NCc1ccccc1)N(Cc1ccco1)C(=O)c1ccccn1 (centres undefined),,10 µM (active)
CC1(C)O[C@@H]2C[C@H]3[C@H]4C[C@H](F)C5=CC(=O)C=C[C@@]5(C)[C@@H]4[C@H](O)C[C@]3(C)[C@]2(C(=O)CO)O1,-11.4% [at 25.6 µM] (inactive),
COC(=O)[C@@H]1CC[C@H](C)[C@@H](c2ccc(C)cc2)N1C(=O)c1ccc(/C=N\OC[C@@H](O)[C@H]2O[C@H]3OC(C)(C)O[C@H]3[C@@H]2O)cc1,,2.51 µM (active)
C/C(CCC(=O)OC[C@@H]1O[C@H](C#Cc2ccccc2)C=C[C@@H]1Oc1ccc(C)cc1)=N/O[C@@H](C)CN1CCCCc2nc(C)c(C)cc21,-2.52% [at 11.4 µM] (inactive),
CC[C@@H]1OC(=O)[C@H](C)[C@H](O[C@@H]2C[C@](C)(OC)[C@H](O)[C@H](C)O2)[C@H](C)[C@H](O[C@@H]2O[C@@H](C)C[C@@H](N(C)C)[C@@H]2O)[C@](C)(O)C[C@H](C)C(=NOCOCCOC)[C@H](C)[C@H](O)[C@]1(C)O,-2.35% [at 25.6 µM] (inactive),
CCNc1ncc2nc(-c3ccc(Cl)cc3)c(=O)n(C3CC3)c2n1,5.54% (inactive),
CO[C@H]1COC(=O)[C@@H](Cc2ccccc2)NC(=O)[C@@H](C)COC(=O)C/C=C\[C@@H]1C,15.1% [at 11.4 µM] (inactive),
O=c1c[n+](CCCC[n+]2cc(=O)o[nH]2)[nH]o1,10.6% [at 11.4 µM] (inactive),
Nc1ccc(S(=O)(=O)Nc2ncccn2)cc1,-7.42% [at 25.6 µM] (inactive),
Cc1noc(C)c1-c1ccc2ncnc(N(C)Cc3ccco3)c2c1,-29% [at 2.29 µM] (inactive),
CCOC(=O)N1N=C(c2ccccc2)CC1(O)C(F)(F)F (centres undefined),,10 µM (active)
COCCNc1ncnc2ccc(-c3cccc(OC)c3)cc12,26.2% [at 2.29 µM] (inactive),

SMILES,"activity, negative = inhibition",AC50
O=S(=O)(O)c1nc2ccccc2n1Cc1ccccc1,,25.1 µM (active)
CC(C)(Oc1ccc(Cl)cc1)C(=O)Nc1cccnc1,,14.1 µM (active)
c1cn(-c2ccnc(-c3ccc4c(c3)OCO4)n2)cn1,4.3% [at 2.29 µM] (inactive),
O=C(C1CCN(S(=O)(=O)c2cccc3nsnc23)CC1)N1CCc2ccccc21,,10 µM (active)
OC(CCCN1CCCCC1)(c1ccccc1)c1ccccc1,-4.74% [at 25.6 µM] (inactive),
CN(C)Cc1c[nH]c2nc[nH]c(=O)c12,4.29% [at 11.4 µM] (inactive),
Cc1ccc(/C=C/C(=O)N2CC(C)CC(C)C2)o1 (centres undefined),,15.8 µM (active)
CCOc1ccc(CCNC(=O)C2CC(=O)N(C3CCCC3)C2)cc1OCC (centres undefined),-18.7% (inactive),
CC(C)=CCC/C(C)=C/CO/N=C1/C[C@@H](O)[C@@H](O)[C@@H]2[C@@H]3C(=O)N(C(C)(C)C)C(=O)[C@H]3CC[C@@H]12,-9.91% [at 11.4 µM] (inactive),
CCOC(=O)N/N=C1/C[C@@H](O)[C@@H](O)[C@@H]2[C@@H]3C(=O)N(CC)C(=O)[C@H]3CC[C@@H]12,9.77% [at 11.4 µM] (inactive),
Cc1cccn2c(/C=N/OCc3cccc(F)c3)c(-c3ccc(Cl)cc3)nc12,,6.31 µM (active)
CC(=O)NC1=NN(c2ccccc2)C(=O)C1,9.39% (inactive),
C=CCNC(=O)c1onc(CSc2ccc(F)cc2)c1C(=O)O,,8.91 µM (active)
CC[C@H](CN(C)C)C(=O)c1ccco1,0.0002% [at 11.4 µM] (inactive),
CCNc1ncc2nc(-c3cc(F)cc(F)c3)c(=O)n(-c3ccccc3)c2n1,-0.131% (inactive),
Cc1cc(C)nc(SCC(=O)Nc2ccccc2[N+](=O)[O-])n1,-21.1% (inactive),
Cc1nc2cnc(Nc3ccccc3)nc2n(C2CC2)c1=O,-16.5% (inactive),
O=C(Nc1nnc(C2CC2)s1)c1ccncc1,,8.91 µM (active)
COc1c(O)cc2c(c1O)[C@@H]1O[C@@H](CO)[C@@H](O)[C@@H](O)[C@@H]1OC2=O,-0.188% [at 25.6 µM] (inactive),
Nc1n[nH]c2ccccc12,-15.6% [at 11.4 µM] (inactive),
O=C(CCN1C(=O)C2C3C=CC(C3)C2C1=O)Nc1c(F)cccc1F (centres undefined),-21.6% (inactive),
Cc1ccc(S(=O)(=O)n2ccc(-c3cccc(OCc4c(F)cccc4Cl)c3)n2)cc1,,1.58 µM (active)
C=CCn1c(C)c(C(C)=O)c(N2CCN(c3ccccc3)CC2)nc1=S,,12.6 µM (active)
